This is a sample that favours compounds with a hit; in the whole collection about 11% have one here.
G9a inh: G9a (human) methyltransferase inhibition; Q96KQ7; G9a H3K9 monomethylation, AlphaScreen, 2 h; Potency, µM (highest dose often 102 µM), most hits filed as inhibitors; 350,000 compounds, 8.8% hits; AID 504332; further: nearly all actives have a fitted effect of over 75% in size
Target sequence (Q96KQ7 913-1193 limits assumed): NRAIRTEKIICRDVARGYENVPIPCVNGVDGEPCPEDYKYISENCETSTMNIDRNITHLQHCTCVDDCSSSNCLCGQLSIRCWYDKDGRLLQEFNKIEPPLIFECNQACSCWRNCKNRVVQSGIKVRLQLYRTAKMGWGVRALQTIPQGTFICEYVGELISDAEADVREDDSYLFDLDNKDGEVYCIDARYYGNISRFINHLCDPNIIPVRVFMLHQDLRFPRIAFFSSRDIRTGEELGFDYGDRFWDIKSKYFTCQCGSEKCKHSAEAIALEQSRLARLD
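Methyltransferase reactions run at room temperature for 2 h (20 nM enzyme, 500 nM biotin-H3K9 peptide, 20 uM SAM) after a 15 min compound preincubation; product detected by AlphaScreen beads and anti-H3K9me1 antibody.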
HP1b chromo inh: inhibitors of HP1-beta chromodomain binding to methylated histone tails. AlphaScreen HP1-beta / biotin-H3K9me3 peptide binding. Potency, µM (top dose mostly 114 µM), hits mostly inhibitors. 390,000 compounds, 0.56% hits; further: nearly all actives have a fitted effect of over 70% in size
Target sequence (P83916 whole entry, looked up): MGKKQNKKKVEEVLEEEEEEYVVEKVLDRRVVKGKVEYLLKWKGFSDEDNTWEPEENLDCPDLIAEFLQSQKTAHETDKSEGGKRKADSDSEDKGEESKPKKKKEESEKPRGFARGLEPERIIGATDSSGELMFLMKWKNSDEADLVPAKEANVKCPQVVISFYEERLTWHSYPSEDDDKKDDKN
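AlphaScreen: HP1-beta (50 nM) preformed 30 min with biotin-H3(1-18)K9me3 peptide (50 nM) in PBS pH 7.4, 0.01% Tween-20. Compound added for 30 min at RT, then streptavidin donor/nickel chelate acceptor beads (10 ug/mL) for 30 min.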
BAZ2B inh: inhibitors of human BAZ2B bromodomain; Potency, µM (doses to about 114 µM), most hits filed as inhibitors; 360,000 compounds, 4.4% hits; AID 504333; Q9UIF8; AlphaScreen BAZ2B-H3K14Ac peptide displacement; further: nearly all actives have a fitted effect of over 60% in size
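In this displacement format the biotinylated H3(5-23) peptide acetylated at Lys14 serves as ligand at 50 nM, with BAZ2B at 50 nM in PBS pH 7.4 containing 0.01% Tween-20. Donor and acceptor beads are 10 ug/mL final.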
JMJD2A Tudor: blocks the human JMJD2A Tudor domain; AlphaScreen JMJD2A-Tudor / H3K4me3 peptide binding; Potency, µM (doses to about 114 µM), actives largely listed as inhibitors; O75164; 390,000 compounds, 4.4% hits; further: nearly all actives have a fitted effect of over 50% in size
L3MBTL1 block: L3MBTL1 (human) inhibition. Q9Y468. AlphaScreen L3MBTL1–H3K9me1 peptide binding. Potency, µM (top dose mostly 57.1 µM), hits mostly inhibitors. 230,000 compounds, 0.66% hits; further: nearly all actives have a fitted effect of over 60% in size
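L3MBTL1 50 nM + b-AHA-H3(1-15)K9me1 75 nM, 30 min RT; compound added, 30 min RT; streptavidin donor/Ni-chelate acceptor beads 10 ug/mL each final, 30 min RT dark; AlphaScreen read.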
Hits are given with their value; 0 = inactive; ? = inconclusive; - = no result shown; [ ] = remark or other dose. The call rests on the fitted dose curve; in most records, active means well fitted inhibition curve with a large enough effect; inconclusive means small, poorly fitted or top-dose-only effect; inactive means no such curve, though single readings can be large or run the other way.

SMILES | G9a inh | HP1b chromo inh | BAZ2B inh | JMJD2A Tudor | L3MBTL1 block
CCCc1cc(-n2ccnc2)n2c(nc3ccccc32)c1C#N | 40µM | 0 | 0 | 0 | 0
COc1ccc(-n2nc(C(=O)O)c3csc(N)c3c2=O)cc1 | - | - | - | 79µM | -
Cc1ccc(S(=O)(=O)CCC(=O)OCC(=O)N2CCN(c3ccccc3)CC2)cc1 | 0[2.33 µM] | 0 | 0 | 0 | 0
COc1ccccc1Nc1nc2ccc(C)cc2n2cnnc12 | 0 | 0 | 0 | 0 | -
Cc1cc(OCC(=O)Nc2ncn[nH]2)ccc1Cl | 0[2.33 µM] | 0 | 45µM | ? | 0
O=C(NCCN1CCN(Cc2ccccc2)CC1)c1ccc(CS(=O)(=O)c2ccc(Br)cc2)o1 | 0 | 0 | 0 | 0 | -
O=[N+]([O-])c1cccc(-c2ccc(C(=S)N3CCOCC3)o2)c1 | - | ? | 28µM | 45µM | 0
O=C(O)CN1C(=O)SC(Nc2ccccc2C(=O)O)C1=O (centres undefined) | 40µM | 0 | ? | ? | -
Cc1ccc(S(=O)(=O)Nc2ccc(O)c3ccccc23)c(C)c1 | 22µM | 50µM | 45µM | 45µM | -
CCOC(=O)c1cccc(NC(=O)c2cc3c(=O)n(C)c4ccccc4c3n2C)c1 | 0 | 0 | ? | 0 | -
COc1cccc(Sc2ccccc2CN(C)C)c1 | 0 | ? | 0 | 0 | 0
CC(=O)Nc1ccccc1-c1nn[nH]n1 | ? | 0 | ? | 0 | -
CN1/C(=C/c2cccc[n+]2CCO)Sc2ccccc21 | 45µM | 0 | 56µM | ? | 0
Fc1ccccc1-c1n[nH]c(=S)n1/N=C/c1c[nH]c2ccccc12 | 0.71µM | 0 | ? | 35µM | -
N#C/C(=N\O)c1nc2ccccc2[nH]1 | 0 | 0 | ? | 56µM | 0
CCn1ccnc1CNC(=O)CC1C(=O)NCCN1CC(c1ccccc1)c1ccccc1 (centres undefined) | - | 0 | 0 | 0 | 0
CCSc1ncc(Cl)c(C(=O)N2CCN(c3ccc(OC)cc3)CC2)n1 | 14.1µM | 0 | ? | ? | -
CCN(CC)C(CNC(=O)CSc1nnnn1-c1c(C)cccc1C)c1ccco1 (centres undefined) | 0 | 0 | 0 | 0 | 0
CCCCOCCOCCOCc1cc2c(cc1CCC)OCO2 | 0 | - | - | - | -
C=CCNC(=S)NNC(=O)COc1ccc2cc(Br)ccc2c1 | 0 | 0 | 0 | 0 | 0
CCOC(=O)c1ccc2nc(C)c3c(c2c1)OC(C)C3 (centres undefined) | 0 | 0 | 0 | 0 | 0
COCCc1nn2c(=O)cc(COC(=O)C(c3ccccc3)c3ccccc3)nc2s1 | 0 | 0 | 0 | 0 | -
O=C(COC(=O)c1cnc(Cl)c(Cl)c1)Nc1ccc(S(=O)(=O)N2CCCC2)cc1 | 0 | 0 | 0 | 0 | 0
COc1ccc(OC)c(NC(=O)c2c(N3CCCC3=O)c3cc(OC)ccc3n2C)c1 | ? | 0 | ? | 0 | -
CC(C)c1ccc(NC2(C#N)C(=O)Nc3ccccc32)cc1 (centres undefined) | 71µM | 0 | ? | ? | 0
SMILES | G9a inh | HP1b chromo inh | BAZ2B inh | JMJD2A Tudor | L3MBTL1 block
O=C(NCCS(=O)(=O)NCc1cccnc1)c1ccccc1 | 0 | 0 | 0 | 0 | 0
Cc1snc(S(=O)(=O)/C(C#N)=N/Nc2cccc(C(F)(F)F)c2)c1C#N | 14µM | 0 | ? | 50µM | -
COc1ccc(CNC(=O)CCc2c(C)nn(-c3ccc(N4CCCCC4)nn3)c2C)c(OC)c1 | 0 | 0 | 0 | 89µM | -
Cc1cc(C(=O)COC(=O)c2ccc(O)cc2)c(C)n1Cc1ccco1 | ? | ? | 50µM | ? | 0
CC(=O)Nc1ccc(S(=O)(=O)NCC(=O)OCC(=O)N2CCN(c3ccccc3)CC2)cc1 | 50µM | 0 | 0 | 0 | 0
Nc1nc(C(=O)N2CCOCC2)nn1S(=O)(=O)c1ccc(Cl)cc1 | ? | 0 | 0 | 14µM | 0[11.4 µM]
c1ccc(OCCn2c(-c3ccco3)nc3ccccc32)cc1 | 40µM | 0 | ? | 0 | 0
CN(C)CCC(=O)c1ccc2c(c1)OCO2 | 1.78µM | 0 | 0 | ? | 0
COc1ccccc1C(=O)NC(=O)COC(=O)c1cccc(NC(C)=O)c1 | 0 | 0 | 0 | 0 | -
CNC(=O)c1c(O)c2cccc3c2n(c1=O)CCC3 | - | 0 | 0 | ? | 0
S=C(NC1CC1)NC1CCCc2ccccc21 (centres undefined) | 0 | 0 | 56µM | ? | -
Cc1sc(/C=C2\C(=O)ON=C2c2ccccc2)cc1Br | 0 | - | 0 | - | 0
